These results are taken from PubChem BioAssay (Tox21).

The target in experiment [1] is Retinoic acid receptor RXR-alpha (Homo sapiens) (UniProt P19793). Briefly: qHTS assay to identify small molecule agonists of the RXR signaling pathway (AID 1159527; calls by dose curve; note: nearly all actives have a fitted effect of over 35% in size; note: potency is the fitted concentration of half-maximal effect). A digest of the protocol:
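Read-out: beta-lactamase FRET ratio (405 nm excitation, 460 and 530 nm emission) after 2 hr substrate loading at room temperature. Cells were RXR-alpha-UAS-bla HEK 293T treated with compounds for 16 hr in 2% charcoal-stripped FBS medium.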
A general note: Quantitative high-throughput screening tests each substance at several concentrations.

Experiment [2] is described as follows: qHTS assay to identify small molecule agonists of the RXR signaling pathway - cell viability counter screen (AID 1159529). Note: series mostly up to about 77 µM; nearly all actives have a fitted effect of over 50% in size. In outline:
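HEK 293T RXRa-bla cells, 2% CS-FBS; 5 h settle; cpd 16 h 37 C, 5% CO2; CellTiter-Glo 30 min RT, luminescence. Tetraoctyl ammonium bromide as positive control.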

A short description of experiment [3]: qHTS assay to identify small molecule antagonists of the retinoid acid receptor (RAR) signaling pathway - cell viability counter screen (AID 1159551). Note: nearly all actives have a fitted effect of over 35% in size. A digest of the protocol: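 In this counter screen, the RARE-luciferase line C3RL4 was exposed for 6 h at 37 C and 5% CO2 to compounds with retinol at 1 uM final. Cellular ATP, read by luminescence, served as the viability measure.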

Experiment [4] in a line: qHTS assay to identify small molecule antagonists of the retinoic acid receptor (RAR) signaling pathway (AID 1159552; note: nearly all actives have a fitted effect of over 50% in size; note: potency is the fitted concentration of half-maximal effect). In outline: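 Cells of the C3RL4 line were seeded, incubated overnight, then dosed with compounds in DMSO followed immediately by retinol (1 uM final). Six hours later luciferase detection reagent went in; signal was measured after 30 min at RT.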
Experiment [5] is described as follows: qHTS assay to identify small molecule agonists of the retinoic acid receptor (RAR) signaling pathway (AID 1159553). Note: potency is the fitted concentration of half-maximal effect. A digest of the protocol: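 In this cell-based screen, 1,000 C3RL4 cells per well were cultured overnight, dosed with test chemicals in DMSO for 6 hr, and assessed for RARE luciferase luminescence.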
Experiment [6] is described as follows: qHTS assay to identify small molecule antagonists of the estrogen related receptor (ERR) signaling pathway - cell viability counter screen (AID 1224818). Note: series mostly up to about 46 µM. A digest of the protocol: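 Viability of ERR cells, CellTiter-Fluor fluorescence; 17.5 h compound exposure at 37 C, DMSO vehicle; 30 min reagent incubation at 37 C/5% CO2.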
The nature of experiment [7]: qHTS assay to identify small molecule antagonists of the estrogen related receptor signaling pathway with the pleiotropic PPARgamma coactivator (PGC) cell viability counter screen (AID 1224822; note: series mostly up to about 46 µM). A digest of the protocol:
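17.5 h compound treatment of PGC/ERR cells at 37 C; readout CellTiter-Fluor fluorescence; run alongside the PGC/ERR antagonist screen to flag cytotoxic compounds.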

Experiment [8] in a line: qHTS assay to identify small molecule antagonists of the estrogen related receptor (ERR) signaling pathway (AID 1224819; note: series mostly up to about 46 µM; nearly all actives have a fitted effect of over 50% in size). A digest of the protocol:
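Seed ERR cells 2,000/well; rest 6 h at 37 C/5% CO2; pin compounds in DMSO; incubate 18 h at 37 C; add One-Glo; wait 30 min at room temperature; measure luminescence.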

Experiment [9] is described as follows: qHTS assay to identify small molecule agonists of the estrogen related receptor (ERR) signaling pathway (AID 1224820). In outline:
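After 6 h plating (2,000 cells/well) and 18 h compound treatment at 37 C, ERR cells were lysed with One-Glo and luminescence read after 30 min at room temperature.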

The subject of experiment [10] is estrogen-related receptor alpha (ERRalpha) with PGC-1alpha coactivator, human. Briefly: qHTS assay to identify small molecule antagonists of the estrogen related receptor signaling pathway with the pleiotropic PPARgamma coactivator (PGC) (AID 1224821; calls by dose curve;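 note: series mostly up to about 46 µM; lower luminescence signal means antagonism of PGC/ERR signalling; nearly all actives have a fitted effect of over 50% in size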). A digest of the protocol:
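Luminescence from One-Glo luciferase reagent (30 min, room temperature) measured after 18 h compound treatment at 37 °C. Cells carry the PGC/ERR reporter and were seeded 6 h prior to dosing.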

Molecules are shown by their SMILES. Records with an inconclusive call do not appear. Activity calls are given as the source filed them. Unless noted, calls come from the whole dose curve; as a rule, active = well fitted curve in the direction sought with a large enough effect in the repeat runs; inconclusive = weak or mixed curves; inactive = no such curve, though single readings can be large; an effect the other way counts as inactive or inconclusive.

Chain of Retinoic acid receptor RXR-alpha (Homo sapiens) (P19793 whole entry, looked up): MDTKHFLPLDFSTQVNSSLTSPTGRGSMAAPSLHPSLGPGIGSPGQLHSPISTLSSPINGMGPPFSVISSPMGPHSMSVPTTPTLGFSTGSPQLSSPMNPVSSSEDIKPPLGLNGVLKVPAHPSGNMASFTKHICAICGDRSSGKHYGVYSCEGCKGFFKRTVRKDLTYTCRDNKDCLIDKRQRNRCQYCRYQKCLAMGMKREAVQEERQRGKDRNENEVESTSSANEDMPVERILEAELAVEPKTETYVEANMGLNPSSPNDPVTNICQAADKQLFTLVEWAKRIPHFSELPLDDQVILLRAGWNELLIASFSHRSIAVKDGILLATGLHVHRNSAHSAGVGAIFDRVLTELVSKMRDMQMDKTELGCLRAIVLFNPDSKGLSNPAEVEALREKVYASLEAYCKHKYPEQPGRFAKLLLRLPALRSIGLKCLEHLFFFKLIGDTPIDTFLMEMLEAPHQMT

With `CCCCS(=O)(=O)Cl`, the Potency result in experiment [1], in experiment [2], in experiment [3], in [4] and in [5] was “inactive” each time.

As for `O=C(Cl)CCl`, the Potency result in experiment [1], in [2], in experiment [3], in [4] and in experiment [5] was “inactive” throughout.

In the case of `NNC(N)=O`, the Potency entry in experiment [1], in experiment [2], in experiment [3] and in [4] was “inactive” throughout. Moreover, the molecule was called inactive in experiment [6] and in experiment [7].

Regarding `CCOC(=O)C(Cl)Cc1cc(-n2nc(C)n(C(F)F)c2=O)c(F)cc1Cl` (stereo not given), the Potency result in experiment [1], in [2], in [3] and in experiment [5] was “inactive” throughout.

Regarding `CCC1(CC)C(=O)C=CNC1=O`, the Potency result in [1], in experiment [2], in experiment [3], in [4] and in experiment [5] was “inactive” throughout.

Turning to `CCSC(=O)Cl`, the Potency entry in experiment [1], in experiment [2], in experiment [3], in experiment [4] and in experiment [5] was “inactive” each time.

On to `O=C(Cl)c1ccccc1`, for which the Potency entry in [1], in [2], in [3] and in experiment [5] was “inactive” each time.

Regarding `CC(Cc1ccccc1)NCCCCl` (stereo not given), the Potency entry in [1], in [2], in experiment [3], in [4] and in experiment [5] was “inactive” in each case.

With `N[C@@H]1C[C@H]1c1ccccc1`, the Potency entry in experiment [1], in experiment [2], in [3], in [4] and in [5] was “inactive” each time.

Turning to `CON(C)C(=O)Nc1ccc(Br)c(Cl)c1`, the Potency entry in experiment [1], in experiment [2], in experiment [3] and in experiment [4] was “inactive” throughout. Also, the Potency in experiment [5] is 21.7 µM (active).

`CCOC(=O)N(C)N=O`: the Potency entry in experiment [1], in [2], in experiment [3], in experiment [4] and in [5] was “inactive” each time.

For the molecule `CCOC(=O)CCl`, the Potency result in [1], in experiment [2], in [3], in experiment [4] and in experiment [5] was “inactive” each time.

With `CC[C@@H](CO)NC(=O)[C@@H]1C=C2c3cccc4[nH]cc(c34)C[C@H]2N(C)C1`, the Potency result in experiment [1], in experiment [2], in [3], in experiment [4] and in [5] was “inactive” in each case. The result in experiment [6], in experiment [8], in experiment [9], in experiment [10] and in experiment [7] was inactive.

As to `O=C1CC(=O)NC(=O)N1`, the Potency entry in [1], in [2], in [3], in [4] and in experiment [5] was “inactive” each time.

For the molecule `CC1NCCOC1c1ccccc1` (stereo not given), the Potency entry in experiment [1], in [2], in experiment [3] and in experiment [5] was “inactive” throughout.

As for `N#CC(Br)(Br)C(N)=O`, the Potency in [1] was 1.55 µM (active); in experiment [4] it was 4.86 µM (active). Moreover, the Potency entry in experiment [2], in experiment [3] and in experiment [5] was “inactive” each time.

Regarding `CN(C)CCc1c[nH]c2cccc(OP(=O)(O)O)c12`, the Potency entry in experiment [1], in experiment [2], in experiment [3], in experiment [4] and in experiment [5] was “inactive” throughout.

As to `NCC1(CC(=O)O)CCCCC1`, the Potency result in experiment [1], in experiment [2], in [3], in experiment [4] and in experiment [5] was “inactive” in each case. The call in experiment [6] and in experiment [7] was inactive.

Consider `Cn1c(CCCC(=O)O)nc2cc(N(CCCl)CCCl)ccc21`, for which the Potency result in experiment [1], in experiment [2], in experiment [3], in [4] and in experiment [5] was “inactive” each time. Moreover, the outcome in [6], in [9], in experiment [10] and in experiment [7] was inactive.

On to `CS(=O)(=O)c1ccc(C(=O)C2C(=O)CCCC2=O)c(Cl)c1COCC(F)(F)F`, for which the Potency result in experiment [1], in experiment [2], in experiment [3] and in [5] was “inactive” each time.

For the molecule `Oc1ccc2c3c1O[C@H]1[C@@H](O)C=C[C@H]4[C@@H](C2)NCC[C@@]341`, the Potency result in experiment [1], in experiment [2], in [3] and in [5] was “inactive” each time.

With `Cc1ccc(-c2nc3ccc(C)cn3c2CC(=O)N(C)C)cc1`, the Potency entry in [1], in experiment [2] and in experiment [3] was “inactive” in each case. Also, the Potency in experiment [5] was 23.7 µM (active).

As for `CCCCCCC1CCOC1=O` (stereo not given), the Potency result in experiment [1], in experiment [2], in experiment [3] and in experiment [5] was “inactive” in each case.

For `O=C(O)C(F)(F)C(F)(F)C(F)(F)C(F)(F)C(F)(F)C(F)(F)F`, the Potency result in experiment [1], in [2], in experiment [3] and in [5] was “inactive” in each case.

Regarding `COC1=CC(=O)O[C@@H](/C=C/c2ccccc2)C1`, the Potency entry in [1], in experiment [2] and in experiment [3] was “inactive” throughout. Also, the Potency in [5] is 24.7 µM (active).

`S=C=S`: the Potency entry in experiment [1], in experiment [2], in experiment [3] and in [5] was “inactive” throughout.

For `O=C(Cl)OCc1ccccc1`, the Potency result in [1], in experiment [2], in experiment [3] and in experiment [5] was “inactive” each time.

In the case of `CN1COCN(Cc2cnc(Cl)s2)/C1=N\[N+](=O)[O-]`, the Potency result in [1], in [2], in experiment [3] and in [5] was “inactive” throughout.

For the molecule `COP(=O)(OC)O/C(C)=C/C(=O)N(C)C`, the Potency result in experiment [2], in experiment [3] and in experiment [4] was “inactive” throughout.

Take `CON(C)C(=O)Nc1ccc(Br)cc1`: the Potency entry in experiment [2], in experiment [3] and in experiment [4] was “inactive” each time.

`CC(C)[N+](C)(CCC(C(N)=O)(c1ccccc1)c1ccccc1)C(C)C`: the Potency result in [1], in [2], in [3] and in [5] was “inactive” throughout.

As to `Cc1ccc(S(=O)(=O)N[C@@H](CCCCN)C(=O)CCl)cc1`, the Potency result in experiment [1], in [2], in experiment [3] and in [5] was “inactive” in each case. In addition, the result in experiment [6], in [8], in experiment [9] and in experiment [7] was inactive.

On to `C(COCC1CO1)OCC1CO1` (stereo not given), for which the Potency entry in experiment [2], in [3] and in experiment [4] was “inactive” throughout.

On to `NC1(c2ccccc2)CCCCC1`, for which the Potency entry in [1], in experiment [2], in experiment [3] and in experiment [5] was “inactive” each time.

With `CCOP(=S)(OCC)Oc1ccc(Cl)cc1Cl`, the Potency entry in experiment [1], in [2], in experiment [3] and in experiment [5] was “inactive” each time.

On to `CCN[C@H](C)Cc1cccc(C(F)(F)F)c1`, for which the Potency result in [2], in experiment [3] and in experiment [4] was “inactive” in each case.

On to `CCC(C)(C#N)N=NC(C)(C#N)CC` (stereo not given), for which the Potency entry in [1], in experiment [2], in experiment [3] and in experiment [5] was “inactive” each time.

Take `ClCCCCl`: the Potency entry in experiment [2], in experiment [3] and in experiment [4] was “inactive” each time.

As for `CC(O)CCl` (stereo not given), the Potency entry in [1], in experiment [2], in [3] and in [5] was “inactive” in each case.

Take `CC#Cc1cc(C)nc(Nc2ccccc2)n1`: the Potency entry in experiment [2], in experiment [3] and in experiment [4] was “inactive” in each case.

On to `C#CCOC(=O)/C=C(C)/C=C/CC(C)CCCC(C)C` (stereo not given), for which the Potency in experiment [1] is 49 µM (active). The Potency entry in experiment [2], in experiment [3] and in experiment [5] was “inactive” each time.
